PubChem BioAssay AID372 (MTDP, 2006)
Screen size: about 100,000 compounds; about 770 (0.77%) were called active. The entries come from a sample that favours actives as a whole. Unmarked numbers belong to inactive results. Cut-off read from the data, not from the text of the source: active = inhibition above about 50%; inactive = the rest.

biological target: Gag-Pol polyprotein (Human immunodeficiency virus type 1 group M subtype B (isolate HXB2)) (UniProt P04585); experiment: RNase H inhibition, HIV 1 Gag Pol polyprotein, FRET biochemical assay, screening (AID 372); settings: HIV-1 RT RNase H, FRET RNA/DNA substrate fluorescence; at 10 µM; stronger effect = higher value

| Structure (SMILES) | inhibition |
| --- | --- |
| CC(Oc1ccc(/C=C2/SC(=O)NC2=O)cc1)C(=O)O (centres undefined) | 10% |
| O=C(Cc1ccccc1)Nc1ccc2oc(-c3cccc(Cl)c3)nc2c1 | 6% |
| O=C(CN1C(=O)/C(=C/c2ccccc2Cl)SC1=S)Nc1nccs1 | 14% |
| COC(=O)c1ccc(NC(=O)Cc2ccc(OC)cc2)cc1 | 1% |
| Cc1sc(NC(=O)C2C3C=CC(C3)C2C(=O)O)c(C(N)=O)c1C (centres undefined) | 6% |
| O=c1oc2ccc(O)c(-c3ccccc3Cl)c2s1 | 2% |
| COC(=O)c1ccccc1NS(=O)(=O)c1ccc(NC(C)=O)cc1 | 4% |
| Clc1ccc(Oc2cccc(CN3CCN(c4ccccc4)CC3)c2)cc1 | 17% |
| CS(=O)(=O)N(Cc1ccc(C(=O)Nc2cccc(C(F)(F)F)c2)cc1)c1cccc(Cl)c1 | 0% |
| Cc1ccc([N+](=O)[O-])cc1S(=O)(=O)n1cnc2ccccc21 | 22% |
| Cc1ccc2cccc(OS(=O)(=O)c3ccc(Cl)c(C)c3Cl)c2n1 | 52% (active) |
| O=C(N/N=C/c1ccc(OC2CSC2)cc1)c1ccccc1 | 6% |
| O=C(Nc1ccc(-c2nc(-c3ccccc3)c3cc(NC(=O)c4cccs4)ccc3n2)cc1)c1cccs1 | 52% (active) |
| Cc1ccc2cccc(OS(=O)(=O)c3ccc(Cl)cc3C)c2n1 | 43% |
| COC(=O)C1=C(C)N(C)C(=O)NC1c1ccccc1I (centres undefined) | 5% |
| COC(=O)c1ccc(NC(=O)c2ccc3c(c2)C(=O)N(c2ccc([N+](=O)[O-])cc2)C3=O)cc1 | 52% (active) |
| Cc1nnc(N/N=C/c2ccc(C(=O)O)cc2)[nH]c1=O | 10% |
| O=C(NC(=S)Nc1ccc(O)c(-c2nc3ccccc3o2)c1)c1ccc(F)cc1 | 56% (active) |
| Cc1ccc2oc(-c3ccc(NC(=O)c4ccc(Br)cc4)cc3)nc2c1 | 55% (active) |
| Cc1ccc(S(=O)(=O)Nc2ccccn2)cc1C | 0% |
| Cc1ccccc1OCCOC(=O)Nc1ccc(Cl)c(Cl)c1 | 51% (active) |
| O=C(N/N=C/c1ccccc1[N+](=O)[O-])c1ccccc1 | 28% |
| Cc1ccc(C(=O)NC(=S)Nc2ccc(Cl)c(-c3nc4ccc(C)cc4o3)c2)cc1 | 15% |

| Structure (SMILES) | inhibition |
| --- | --- |
| O=C1NC(=O)N(c2cccc(F)c2)C(=O)/C1=C/c1cccn1-c1ccccc1 | 24% |
| COc1ccc(-n2nc3cc(C)c(N)cc3n2)cc1 | 22% |
| COc1cccc(-c2nc(-c3cccc([N+](=O)[O-])c3)no2)c1 | 5% |
| Cc1cc(C)n(C(=O)C(C)N2C(=O)c3ccccc3C2=O)n1 (centres undefined) | 43% |
| CCOC(=O)c1c(N)sc(C(=O)Nc2ccc(OC)cc2)c1C | 9% |
| O=C(Cn1cc(/C=C2/C(=O)NC(=S)N(c3ccccc3F)C2=O)c2ccccc21)Nc1ccccc1 | 47% |
| CCOc1ccc(C(=O)NC(=S)Nc2ccccn2)cc1Cl | 12% |
| O=C1C=C/C(=N\S(=O)(=O)c2ccc(Cl)c([N+](=O)[O-])c2)c2ccccc21 | 34% |
| COC(=O)C1=C(C(=O)OC)SC2(S1)C(C(=O)OC)=C(C(=O)OC)SC1=C2c2ccccc2N(C)C1(C)C | 11% |
| CCOC(=O)c1cc(-c2ccccc2)sc1NC(=O)c1ccc([N+](=O)[O-])cc1 | 22% |
| CC1(C)CC(=O)C=C(Nc2cc([N+](=O)[O-])ccc2N)C1 | 7% |
| COc1ccc(-c2csc(/C(C#N)=C\Nc3cccc(C)c3C)n2)cc1OC | 17% |
| COc1cc(OC)cc(C(=O)Nc2ccc3oc(-c4ccc(Cl)c(Cl)c4)nc3c2)c1 | 56% (active) |
| Cc1ccc(/C=C2\SC(=S)N(CCC(=O)Nc3ccc(Cl)cc3)C2=O)cc1 | 18% |
| O=C(COc1cccc(Br)c1)N/N=C/c1ccc(Cl)cc1 | 7% |
| COc1cc(NC(=S)NC(=O)c2ccc(Cl)cc2)ccc1NC(=O)c1cc2ccccc2o1 | 54% (active) |
| COc1ccc(CCNC(=O)COc2ccc(Br)cc2Cl)cc1OC | 53% (active) |
| COc1ccc(/C=C2\SC(=NCc3ccccc3)N(Cc3ccccc3)C2=O)cc1C(=O)O | 23% |
| Cc1ccc2nc(-c3cccc(NC(=O)c4ccc([N+](=O)[O-])cc4)c3)oc2c1 | 54% (active) |
| CCOc1ccc(NC(=O)CN(c2ccc(Br)cc2)S(=O)(=O)c2ccccc2)cc1 | 17% |
| Cc1sc2nc(-c3ccc(Br)cc3)[nH]c(=O)c2c1C | 8% |
| Nc1ccc(-c2ccc(N3C(=O)c4cccc5c(C(=O)c6ccccc6)ccc(c45)C3=O)cc2)cc1 | 51% (active) |
| Cn1cccc1/C=C1/C(=O)NC(=S)N(c2cccc(Cl)c2)C1=O | 31% |

| Structure (SMILES) | inhibition |
| --- | --- |
| COC(=O)CN1C(=O)c2cccc3cccc(c23)C1=O | 7% |
| CCOC(=O)C1=c2s/c(=C\c3cccnc3)c(=O)n2C(N)=C(C#N)C1c1cccnc1 (centres undefined) | 7% |
| O=C(NC(=S)Nc1ccc(-c2nc3ccccc3s2)c(O)c1)c1cccs1 | 56% (active) |
| COc1cc(CN2CCN(Cc3ccc(OC)c(OC)c3OC)CC2)cc(OC)c1OC | 4% |
| COc1ccccc1/C=C/C(=O)c1c(-c2ccccc2)c2cc(Br)ccc2[nH]c1=O | 57% (active) |
| CCOC(=O)CCCN1C(=O)S/C(=C\c2ccc(OC)cc2)C1=O | 0% |
| CC(=O)Nc1ccc(NC(=O)c2cc(Cl)ccc2Cl)cc1 | 6% |
| O=C(Nc1ccc(Cl)cc1)Nc1cc(Cl)cc(Cl)c1 | 6% |
| CC(=O)N1c2ccccc2NC2=C(C(=O)CC(c3ccccc3)C2)C1c1cccnc1 (centres undefined) | 7% |
| S=C(NCc1ccco1)NC1CCCC1 | 6% |
| COc1ccc(-c2ccc(/C=C3/C(=O)NN(c4ccc(C)c(Cl)c4)C3=O)o2)c([N+](=O)[O-])c1 | 24% |
| O=C(Nc1ccc(Cl)cc1)c1ccccc1C(=O)c1ccc(Cl)cc1 | 18% |
| CC(=O)Nc1ccc(N2C(=O)/C(=C/c3ccc([N+](=O)[O-])cc3)C=C2c2ccccc2)cc1 | 0% |
| COc1ccc(-n2nc3ccc(NC(=O)c4ccc(OC)c([N+](=O)[O-])c4)cc3n2)cc1 | 3% |
| CCC(Oc1ccccc1)C(=O)Nc1cc(Cl)ccc1OC (centres undefined) | 56% (active) |
| O=C(Nc1ccc(O)cc1)c1ccc(N2C(=O)c3cccc([N+](=O)[O-])c3C2=O)cc1 | 3% |
| NS(=O)(=O)c1ccc(CCNC(=O)/C=C/c2cccc([N+](=O)[O-])c2)cc1 | 4% |
| COc1ccc(NC(=O)CN(c2c(C)n(C)n(-c3ccccc3)c2=O)S(=O)(=O)c2ccccc2)cc1 | 4% |
| O=C(c1cccc(F)c1)N1CCN(C(=O)c2cccs2)CC1 | 7% |
| CCc1cc(=O)oc2c(C)c(OCc3ccc(Cl)cc3)ccc12 | 5% |
| COc1ccc(C(=O)Nc2ccc(S(=O)(=O)Nc3ncccn3)cc2)cc1OC | 0% |
| N#C/C(=C\c1ccc(OC(=O)c2ccco2)cc1)C(=O)Nc1ccccc1Br | 50% (active) |
| CC1=C(C(=O)OCC(C)C)C(c2cccc(O)c2)C2=C(CC(c3ccc(Cl)cc3)CC2=O)N1 (centres undefined) | 21% |

| Structure (SMILES) | inhibition |
| --- | --- |
| Cc1ccc(C)c(NCn2nnc3ccccc32)c1 | 10% |
| COc1ccc(/C(O)=C2/C(=O)C(=O)N(CCCCCC(=O)O)C2c2ccc([N+](=O)[O-])cc2)cc1 (centres undefined) | 6% |
| COc1cc([N+](=O)[O-])ccc1-c1ccc(/C=C2\C(=O)N(c3ccc(C(=O)O)cc3)N=C2C)o1 | 26% |
| Cc1nnc(NC(=O)Cc2ccc(Br)cc2)s1 | 3% |
| O=C(Nc1ccc2c(c1)C(=O)c1ccccc1C2=O)c1cccc(Cl)c1 | 60% (active) |
| O=C(Nc1ccc(-c2cc3ccccc3oc2=O)cc1)c1cccc(F)c1 | 58% (active) |
| CC(=O)N(C)c1ccc(NC(=O)/C=C/c2ccccc2)cc1 | 9% |
| CCn1c2ccccc2c2cc(CN3CCC(C)CC3)ccc21 | 7% |
| O=C(c1ccccc1)c1ccc2[nH]c(=O)[nH]c2c1 | 0% |
| N#Cc1ccc(C=Nc2cc(Cl)cc(Cl)c2)cc1 | 11% |
| Cc1ccc(NC(=O)c2c(NC(=O)c3ccc([N+](=O)[O-])cc3)sc3c2CCCC3)cc1 | 0% |
| Oc1[nH]c2ccc(Br)cc2c1N=Nc1ccc2ccccc2n1 | 52% (active) |
| O=[N+]([O-])c1ccc(NCCCNS(=O)(=O)c2ccc(Cl)cc2)cc1 | 8% |
| Oc1ccc(-c2nc(-c3ccccc3)c(-c3cccs3)[nH]2)cc1O | 63% (active) |
| O=C(Nc1ccc2oc(-c3cccc(F)c3)nc2c1)c1cccc(F)c1 | 14% |
| CCOc1c(Br)cc(/C=C2/C(=O)NN(c3ccc(C)c(C)c3)C2=O)cc1OC | 22% |
| CCOC(=O)C1=C(c2ccccc2)S/C(=C2/C(=S)C(C)(C)N(C(C)=O)c3ccc(OC)cc32)S1 | 22% |
| O=C(Nc1ccccc1-c1nc2ccccc2[nH]1)c1ccc([N+](=O)[O-])cc1 | 44% |
| O=C(NC(=S)Nc1ccc(O)c(-c2nc3ccccc3s2)c1)c1ccc(F)cc1 | 46% |
| COc1cccc(OCCCCOc2ccc(Cl)cc2C)c1 | 29% |
